Hits are enriched below; roughly 5.5% of the tested compounds scored in any of these assays.
ELG1 DNA repair – qHTS screen for small molecules that inhibit ELG1-dependent DNA repair in human embryonic kidney (HEK293T) cells expressing luciferase-tagged ELG1; HEK293T ELG1-luciferase reporter, luminescence, 16 h; DNA damage induced by 5-fluorouridine; Potency, µM (series often up to 46.1 µM), inactives show at the top dose activity change, negative = inhibition, actives largely listed as inhibitors; hit rate 2.3% among 330,000; note: potency is the fitted concentration of half-maximal effect; nearly all actives have a fitted effect of over 55% in size
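DMSO vehicle served as the neutral condition. Each well held 2,000 cells given 5-fluorouridine plus compound; after 16 hr at 37 °C/5% CO2, ONE-Glo was added and luciferase measured 30 min later.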
Sfp PPTase inh – qHTS Assay for Inhibitors of Bacillus subtilis Sfp phosphopantetheinyl transferase (PPTase) | 4'-phosphopantetheinyl transferase ffp (Bacillus subtilis), Q9F4F7 | Biochemical Sfp PPTase activity, qHTS | hit rate 3.5% among 310,000 | Potency, µM, for inactives: largest response in the series, negative = inhibition, actives largely listed as inhibitors | AID 1490, 2009;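 note: the enzyme is Sfp with the accession as filed and its product quenches rhodamine fluorescence; potency is the fitted concentration of half-maximal effect; 0% = enzyme reaction without inhibitor and -100% = no enzyme wells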
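Compounds were incubated with enzyme (final 15 nM) for 15 min at room temperature before substrate addition started the reaction. Fluorescence at 525 nm excitation, 598 nm emission was recorded immediately and after 30 minutes.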
Giardia kill – Small Molecules that selectively kill Giardia lamblia: qHTS. Giardia lamblia trophozoite viability. activity change, % at 7.66 µM, hits read low. hit rate 0.15% among 340,000. AID 540267, 2011; in the data active = activity change below about -80%; inconclusive = between about -30% and that limit;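 note: parasites exposed to compound for two days anaerobically before the ATP read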
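Anaerobic 48 hrs incubation at 37 deg C of 100 trophozoites/well with test compounds; ATPLite 1-Step luminescence, 15-30 min RT, reports cellular ATP as viability.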
Coupling enz – qHTS Assay for Inhibitors of Fructose-1,6-bisphosphate Aldolase from Giardia Lamblia: Coupling assay counterscreen; coupling enzyme system counterscreen, AmpLite Red fluorescence; activity change, negative = inhibition, % at 58.2 µM, hits read low; AID 2472, 2010; hit rate 0.67% among 290,000; in the data active = activity change below about -30%
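Counterscreen of the coupled detection system alone, without aldolase: glyceraldehyde-3-phosphate coupling enzymes plus AmpLite Red readout. Compounds at 57.5 uM final, 10 min RT preincubation, 20 min RT reaction, fluorescence 525/598 nm.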
Active calls of the source: *; ? = inconclusive; nt = not tested or not shown. Unless noted, calls come from the whole dose curve; as a rule, active = well fitted curve in the direction sought with a large enough effect; inconclusive = small, poorly fitted or top-dose-only effect, or another doubt; inactive = no such curve, though single readings can be large; an effect the other way counts as inactive or inconclusive. Unless noted, % is set by controls: 0 for no effect and ±100 for the full control effect.

SMILES	ELG1 DNA repair	Sfp PPTase inh	Giardia kill	Coupling enz
COc1cccc(C(=O)N2CCN(c3ccc(N4CCOCC4)nn3)CC2)c1	?	nt	22	nt
COc1ccccc1NC(=O)CN1CCN(CC(=O)Nc2cc(C)ccc2OC)CC1	?	15%	12	1
CC(=O)Oc1c(/C=C(\C#N)C(N)=O)[nH]c2ccccc12	21µM*	7%	-14	4
CCOc1ccc(/C=N/NC(=O)c2cc3c(OC)cc(OC)c(OC)c3[nH]2)cc1	8.2µM*	5%	16	-2
Cc1cccc(/C=N/n2c(C3CCCCC3)n[nH]c2=S)c1	12%	79µM*	-28	0
COc1ccc(C2=Nc3ccccc3C2(O)CCN2C(=O)c3ccccc3C2=O)cc1 (stereo not given)	nt	nt	-18	nt
CCOC(=O)C[C@H]1c2cc(F)ccc2S(=O)(=O)N1C1CCCC1	nt	nt	-22	nt
CCC(=O)N1c2ccc(S(=O)(=O)NCCc3ccccc3)cc2CC1C (stereo not given)	-9%	10%	-18	2
COc1ccc(CNC(=O)CCC2N=C3c4ccccc4N=C(SCC(=O)NCC4CCCO4)N3C2=O)cc1 (stereo not given)	13%	13%	-7	-1
Cc1cc(C)nc(NC(=O)c2ccc([N+](=O)[O-])o2)n1	-9%	21%	?	-7
COc1ccc(C(=O)Nc2ccccc2N2CCN(C(=O)c3ccccc3)CC2)cc1Br	21µM*	0%	-26	nt
CSCCOC(=O)c1[nH]c2c(c1C)C(=O)CC(c1ccco1)C2 (stereo not given)	-19%	45µM*	-3	0
COCCN(C(=S)Nc1c(C)cc(C)cc1C)C(C)c1cccnc1 (stereo not given)	16%	11µM*	13	-15
CC1=NOC(=O)/C1=C\c1ccc(-c2ccc(Cl)cc2Cl)o1	-17%	45µM*	8	0
COc1ccccc1OCCNC(=O)c1cccc(S(=O)(=O)N2CCN(Cc3ccccc3)CC2)c1	21µM*	nt	11	nt
Cc1ccc(-c2cc(C(=O)N3CCOCC3)c3ccccc3n2)o1	?	nt	-3	nt
CN(C(=O)Cn1nc(C(=O)O)c2ccccc2c1=O)C1(C#N)CCCCC1	-3%	nt	38	nt
CCOC(=O)CNC(=O)c1cc2c(=O)[nH]c3ccc(C)cc3c2s1	4%	2%	12	0
CC(C)c1ccc2c(c1)CCC1C(C)(CN)CCCC21C (stereo not given)	17%	11µM*	0	0
CCOc1ccc(C2C(C(=O)/C=C/c3ccco3)=C(O)C(=O)N2CCN2CCOCC2)cc1OC (stereo not given)	29%	56µM*	-15	-29
CC(=O)c1c(C)n([O-])c2cc(C)ccc2[n+]1=O	-3%	13%	-104*	0
Cc1nn(-c2ccc([N+](=O)[O-])cc2)c2c1C(c1cccc(Br)c1)N1C(=N2)C(=O)Nc2ccccc21 (stereo not given)	?	5%	-5	-1
CCOC(=O)c1ccc(N(CC(=O)NC2CCCCC2)C(=O)CNC(=O)c2ccco2)cc1	-9%	13%	-2	0
COc1ccc(C(=O)NCC(=O)OCC(=O)c2cccc3ccccc23)cc1	nt	nt	-13	nt
CC(=O)c1c(C)[nH]c(C(=O)N2CCN(S(=O)(=O)c3ccc(C)cc3C)CC2)c1C	?	nt	12	nt
SMILES	ELG1 DNA repair	Sfp PPTase inh	Giardia kill	Coupling enz
CN(C)[C@H]1C(=O)C(C(=O)NCN2CCCC2)=C(O)[C@]2(O)C(=O)C3=C(O)c4c(O)cccc4[C@@](C)(O)[C@H]3C[C@@H]12	nt	3%	nt	-36*
CCOCCN1CCN(c2c(CC)c(C)nc3cc(-c4cc(OC)cc(OC)c4)nn23)CC1	6.5µM*	-4%	10	0
COc1ccc(N=c2cc(-c3ccc(OC)cc3)oc3ccccc23)cc1	23µM*	?	2	-3
Cc1ccc(S(=O)(=O)N2CCOCC2)cc1NC(=O)COC(=O)/C=C/c1ccco1	?	nt	21	nt
CCOC(=O)c1c(-c2ccco2)csc1NC(=O)COC(=O)c1cnccn1	3%	nt	22	nt
Cc1ccc2sc(N(CCCN(C)C)C(=O)c3ccc(S(=O)(=O)N(C)Cc4ccccc4)cc3)nc2c1C	?	nt	-5	nt
